39 sequences from the supplement of paper PMC6555819 can be followed below.

For this experiment, the system named is RARb:RXRa (NR concentration 270 nM, RXRa partner concentration 90 nM). Nature of the experiment: PBM binding z-score (relative to random genomic background probes); higher = stronger binding; sequences stand for … in GC…GCGATTGACAGCGTAGAATGAAGG
The gist of the method: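 Regression normalization was applied to scanned fluorescence from custom Agilent 4×180K protein-binding microarrays. Before scanning, arrays were incubated 1 h with ligand-free nuclear receptor dimers, and binding was detected with antibodies against each partner (one per run). Binding z-scores use the random background probes as reference.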
GCGACTGGGGCATCAGCAGGTTACGATAACTTAA: the PBM binding z-score worked out at 0.866.

GATACAGGGTCAAGACCAGAGTACGCGTATTGAT registered a PBM binding z-score of 4.28.

Consider TCTTGTAGATCAGCAGGTAAAGAAAGCTGGCCAA, for which the PBM binding z-score was -0.482.

Consider GGATCGAGGGCAAGTTGATAGCAGAGTTTGATGG, for which the PBM binding z-score was found to be 2.49.

ACTGACAGGTGAGTGAAGGTAACTCAGCTGGACG came in with a PBM binding z-score of 0.482.

As to CGTCCAGGGTCAGAGAGGTCAGTGAATGCCGAGT, the PBM binding z-score came to 4.77.

Turning to TAGCCTAGGTCGTGCGGGCCAGTATAGTGTCGGC, the PBM binding z-score was found to be 0.97.

As to TCTGCTAGGTCAGTAGGTCAGCTAACGAGCTGCC, the PBM binding z-score is 3.79.

Take CGAACTATGTCAGAACAGGACAGTGAAGGATGAT: the PBM binding z-score came to 0.461.

Sequence TGAATGAGGTTATAAGATCAGCGAACGTTGCAAA showed a PBM binding z-score of 1.06.

Sequence GCTTACGGGTCAAAGATTATAGCATGAATAGAAT yielded a PBM binding z-score of 3.39.

For the sequence AGAACGAGGGCAAGCTGAGTTGATAGCAGAGTAG, the PBM binding z-score is 2.46.

In turn, CGAACGAGGGCATGAGTGGATAGCAAATGCCGAT had a PBM binding z-score of 1.91.

Sequence CTCGCAAGGTCGTGCTCAGGTGAGTATACCAAAC came in with a PBM binding z-score of 2.47.

On to TAAGACAGGTGAAGGTAACTCAGGTACGCAGTCG, for which the PBM binding z-score worked out at 1.51.

As to TGATATAGGTAAAGGTGAAAGTCGAACGATATGA, the PBM binding z-score turned out to be 1.8.

In turn, ATCTCTAGGTAAAGATAGTTCACTGAATGCAAAT gave a PBM binding z-score of 1.26.

Regarding CCGTACGGGTCACGAGGTTATAGCACGACGAGCG, the PBM binding z-score amounted to 4.48.

On to CCTACTGGGCCAAAGGTCATTCATTCCAATGCTC, for which the PBM binding z-score was 4.46.

For the sequence TGTCAAAGTTCAAAGGAAACGTAAGTATCCACAC, the PBM binding z-score was determined as 4.95.

CTCGAAAGGTCGGTTGAGGTGAGAATACGGATAA had a PBM binding z-score of 2.98.

CCAGACAGGTGAAAGTTAACTCAGTCTGGTACGC: the PBM binding z-score stood at 1.04.

Sequence GATACAGGGTCAAGGCCAGACTACGCGTATTGAT displayed a PBM binding z-score of 4.6.

CCAGACAGGTGAGAAGGTAACTGAGCCTCGATTA showed a PBM binding z-score of 0.396.

For the sequence ATCGAAAGATCGACGAGGTGAGTATACACCGTTT, the PBM binding z-score is -0.0508.

In turn, CCTACTGGGCCATCAGGTCATTGACATCAACGTT gave a PBM binding z-score of 2.09.

For GCGACTGGGGCAAAGCCGGTTACCATAAGGTTGG, the PBM binding z-score worked out at 0.632.

In turn, CCGACTGGGGCAGAACGGTTACCATACCATCCGG showed a PBM binding z-score of 0.227.

On to ACTAGCAGGCCAAGTTTGGGTCACTCACACAAAG, for which the PBM binding z-score stood at 2.06.

On to GCGAGCAGGCCATTTGGGTCACTCAATGACGGGC, for which the PBM binding z-score was determined as 1.69.

Consider AATACAGGGTCACTAGGCCAGAATAGGTACGAAT, for which the PBM binding z-score was found to be 4.27.

Consider GCGACTGGGGCATCAGCAGTTTACCATAACTTAA, for which the PBM binding z-score amounted to 0.388.

TCTGCTAGGTCAATGATGGTCAGCTAATCTGCTA had a PBM binding z-score of 3.72.

With TCTAGTTGGTCACGGAGGTCACAGACGACGGGTA, the PBM binding z-score was 3.96.

As to CCTAGCGGGCCAATCTGGGTCACTCAAGGCTTGA, the PBM binding z-score amounted to 1.45.

Sequence GCAACGAGGGCAAGTTGATAGCAGAGTTTGATGG came in with a PBM binding z-score of 2.8.

Turning to ATATGTAGGTTAAGGGTAATTCAGGTTGGTTCGC, the PBM binding z-score was determined as 1.69.

With CAAACTAGGCCACGAAAGGTCAAAGTCGAATGAC, the PBM binding z-score was 4.68.

Take CTCAAAAGGTCGTGCTCAGGTGAGTATACCAAAC: the PBM binding z-score came out at 4.03.
